This is a sample that favours compounds with a hit; in the whole collection about 2.1% have one here.
Shn3 inh set2 = inhibitors of Schnurri-3 3'UTR reporter in osteoblasts; Clone20 osteoblast Shn3 3'UTR firefly luciferase, 24 h; inhibition, % at 12.5 µM; 360,000 compounds, 0.52% hits; AID 588674;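 active = mean inhibition of at least 75% with every replicate also reaching 75%; inconclusive = mean inhibition at least 75% but some replicate below; inactive = mean inhibition below 75%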
aSyn 5UTR inh = MLPCN primary screen, SNCA 5' untranslated region. alpha-synuclein 5'UTR reporter, inhibitor activity. inhibition, % (tested at 7.5 µM). 300,000 compounds, 0.82% hits; in the data active = inhibition above about 60%; inconclusive = no clear call, values can overlap the other calls;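 note: H4 neuroglioblastoma cells stably carrying SNCA 5'UTR luciferase fusion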
PAX8 inh HTS = lowers PAX8-driven luciferase in RMG-I cells | RMG-I TPO-luciferase reporter, SteadyGlo, 24 h | 360,000 compounds, 1.2% hits | inhibition, % at 12.6 µM | AID 652154;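 active = mean replicate inhibition at least 60% with every replicate also reaching 60%; inconclusive = only one of the two criteria is met; inactive = mean below 60% and not all replicates reaching 60%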;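 note: luciferase light reporting Pax8 driven TPO promoter activity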
MITF TRPM1 inh = inhibitors of MITF-driven TRPM1 promoter in melanoma cells; SK-MEL-5 TRPM1 promoter luciferase, 24 h; inhibition, % at 12.5 µM; 330,000 compounds, 0.83% hits; AID 488899;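 active = mean inhibition across replicates of 60% or more, whatever share of single replicates reaches that level; inconclusive = some that reach 60%, reason not given; inactive = mean inhibition across replicates below 60%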
LMP1 NFkB inh = inhibitors of Epstein-Barr LMP1-induced NF-kappaB reporter | inhibition, % at 12.5 µM | LMP1-induced NF-kappaB luciferase reporter cells, luminescence | 350,000 compounds, 0.69% hits; in the data active = inhibition above about 41%; inconclusive = no clear call, values can overlap the other calls
Of the large screens only hits and unclear results are named; the others gave an inactive call.

COc1ccc(C(=O)NNC(=O)c2cccc(S(=O)(=O)N3CCOCC3)c2)cc1	Shn3 inh set2 96 (no result: aSyn 5UTR inh)
CC1(C)Cc2ccccc2C(Nn2cnnc2)=N1	none (no result: PAX8 inh HTS)
CC1(C)CC(Nc2ccc(Nc3ccccc3)cc2)CC(C)(C)N1	PAX8 inh HTS 68.5
CC1(c2ccc(Cl)cc2)NC(=O)N(CC(=O)N2CCc3ccccc32)C1=O (stereo not drawn)	none (no result: aSyn 5UTR inh)
CCN1CCN(Cc2ccc(NC(=O)c3ccc(C)c(NC(=O)c4cncc(-c5cccs5)c4)c3)cc2C(F)(F)F)CC1	Shn3 inh set2 88, MITF TRPM1 inh 97, LMP1 NFkB inh 71 (no result: aSyn 5UTR inh, PAX8 inh HTS)
CCOC(=O)c1cnc(-n2nc(C)cc2C)nc1NNc1ncc(-c2ccccc2)cn1	aSyn 5UTR inh 83 (no result: Shn3 inh set2, PAX8 inh HTS, MITF TRPM1 inh, LMP1 NFkB inh)
CCS(=O)(=O)N1N=C(c2cccc(NS(C)(=O)=O)c2)CC1c1cccs1 (stereo not drawn)	none
O=C(NCCOc1ccccc1)c1ccccc1Cl	none
C=CCN(c1ccccc1OC)S(=O)(=O)c1ccc(Cl)c(C(=O)Nc2ccc(N3CCOCC3)cc2)c1	aSyn 5UTR inh 89
O=Nc1c(O)c2ccccc2c2ccccc12	MITF TRPM1 inh 97.3
[O-][N+]1=c2ccc(Nc3ccccc3)cc2=NC12CCCCC2	MITF TRPM1 inh 61.1
COc1ccc(C(CNC(=O)C(CCSC)NC(=O)c2ccccc2Cl)N2CCCCC2)cc1 (stereo not drawn)	LMP1 NFkB inh 71 (no result: aSyn 5UTR inh)
O=C(COC(=O)CCN1C(=O)/C(=C\C=C\c2ccccc2)SC1=S)Nc1cc(F)ccc1F	aSyn 5UTR inh 64, MITF TRPM1 inh 63
COCCNC(=O)C1Cc2c(ccc3ccccc23)O1 (stereo not drawn)	none
O=C1OCc2nc3cc4c(cc3c(-c3ccc(F)cc3)c21)OCO4	none
CC1CCCN(S(=O)(=O)c2ccc(C(=O)Nc3nnc(-c4ccccn4)o3)cc2)C1 (stereo not drawn)	none
CC(=O)O[C@H](CC(=O)O)C[N+](C)(C)C	LMP1 NFkB inh 59
COc1ccc(Cn2c(-c3ccc(C)cc3)c[n+]3ccccc23)cc1	PAX8 inh HTS 88.4, MITF TRPM1 inh 77.7
Cc1cc(C)c(C(N)=O)c(SCC(=O)c2cc(C)n(-c3cc(C)on3)c2C)n1	Shn3 inh set2 89.7 (no result: aSyn 5UTR inh)
CCCOc1ccc(C(=O)NNC(=S)NC(=O)c2ccco2)cc1	aSyn 5UTR inh inconclusive
COc1cccc(NC(=O)C2Cc3ccccc3CN2C(=O)c2ccco2)c1 (stereo not drawn)	none
COc1ccc(S(=O)(=O)Nc2ccc3c(c2)C(=O)N([C@H](C)CO)C[C@@H](C)[C@H](CN(C)Cc2ccc(C(F)(F)F)cc2)OCCCC[C@H](C)O3)cc1	none (no result: Shn3 inh set2, aSyn 5UTR inh, MITF TRPM1 inh, LMP1 NFkB inh)
O=C(Nc1ccc(C(F)(F)F)cc1)N1C[C@@H]2N[C@H](C1)C2c1ccc(-c2ccccc2)cc1 (stereo partly drawn)	PAX8 inh HTS 107.7 (no result: Shn3 inh set2, aSyn 5UTR inh, MITF TRPM1 inh, LMP1 NFkB inh)
O=C(COc1ccccc1-c1ccccc1)N/N=C/c1ccncc1	none
C[C@H](CO)N1C[C@H](C)[C@@H](CN(C)C(=O)NC2CCCCC2)OCCCC[C@H](C)Oc2ccc(NC(=O)Nc3ccc(C(F)(F)F)cc3)cc2C1=O	none (no result: Shn3 inh set2, aSyn 5UTR inh, MITF TRPM1 inh, LMP1 NFkB inh)
Nn1cnnc1N/N=C\c1ccc(-c2ccccc2[N+](=O)[O-])o1	PAX8 inh HTS 92
CC(=O)Nc1ccc(NC(=O)c2nc(S(=O)(=O)Cc3cccc(C)c3)ncc2Cl)cc1	Shn3 inh set2 97.5, PAX8 inh HTS 91.0
O=C(C[C@@H]1C[C@H]2c3cc(NS(=O)(=O)c4ccc(F)cc4)ccc3O[C@H]2[C@H](CO)O1)NCc1ccc(-c2ccccc2)cc1	PAX8 inh HTS 88.0 (no result: Shn3 inh set2, aSyn 5UTR inh, MITF TRPM1 inh, LMP1 NFkB inh)
Cc1ccc(/C=C/C(=O)N2CCN(c3cccc(C(F)(F)F)c3)CC2)cc1	PAX8 inh HTS 89
O=C1c2cccnc2C(=O)N1CO	none (no result: PAX8 inh HTS)
Cc1c(OCC(=O)NCc2ccccn2)ccc2c(-c3ccccc3)cc(=O)oc12	none (no result: PAX8 inh HTS)
Cc1cc(C)n(C(=O)c2ccncc2)n1	none (no result: Shn3 inh set2, PAX8 inh HTS, MITF TRPM1 inh, LMP1 NFkB inh)
O=C(c1cccnc1)N1C[C@@H]2[C@H](c3ccccc31)[C@H](CO)N2Cc1ccc2c(c1)OCO2	none (no result: Shn3 inh set2, aSyn 5UTR inh, MITF TRPM1 inh, LMP1 NFkB inh)
CC1(C)CC(=O)C(C=Nc2ccc(C(=O)c3ccccc3)cc2N=CC2=C(O)CC(C)(C)CC2=O)=C(O)C1	none
Cc1noc(C)c1NC(=O)N[C@@H]1CC[C@H](CCNC(=O)C2CC2)O[C@H]1CO	none (no result: Shn3 inh set2, aSyn 5UTR inh, MITF TRPM1 inh, LMP1 NFkB inh)
CC[C@@H]1CCC[C@@H](O)[C@@H](C)C(=O)O[C@H](C)[C@@H](C)C/C=C(C)/C(OC)=C\C(=O)N(C)C([C@@H](C)CC)C(=O)N(C)[C@@H](C(C)C)C(=O)N(C)[C@@H](COC)C(=O)N2CCC[C@H]2C(=O)N(C)[C@@H](C(C)C)C(=O)N2CCC[C@H]2C(=O)O1 (stereo partly drawn)	PAX8 inh HTS 88.3 (no result: aSyn 5UTR inh, MITF TRPM1 inh, LMP1 NFkB inh)

Screening data deposited in PubChem BioAssay by Broad Institute.
